“And” between values parts separate entries of the source, which are not always exact repeats. Equal entries are not always repeated. Among all 16,000 compounds or so, about 5,100 (32%) were called active. Roughly 25% stayed inconclusive and do not appear here. Calls follow the shape of the dose curve; as a rule, active = well fitted curve in the direction sought with a large enough effect; inconclusive = small, poorly fitted or top-dose-only effect, or effect the other way; inactive = no such curve, though single readings can be large or run the other way. This is one part of the list. Where a structure was tested more than once in an assay, its records may differ in their call.
Biological target: Cytochrome P450 3A4 (Homo sapiens) (UniProt P08684)
Test: Cytochrome panel assay with activity outcomes
Conditions: recombinant CYP, pro-luciferin dealkylation, luminescence, p450-cyp3a4; series mostly up to 57.1 µM
% is scaled to controls: 0 for no effect and ±100 for the full control effect.

Sequence of Cytochrome P450 3A4 (Homo sapiens) (P08684 whole entry, looked up): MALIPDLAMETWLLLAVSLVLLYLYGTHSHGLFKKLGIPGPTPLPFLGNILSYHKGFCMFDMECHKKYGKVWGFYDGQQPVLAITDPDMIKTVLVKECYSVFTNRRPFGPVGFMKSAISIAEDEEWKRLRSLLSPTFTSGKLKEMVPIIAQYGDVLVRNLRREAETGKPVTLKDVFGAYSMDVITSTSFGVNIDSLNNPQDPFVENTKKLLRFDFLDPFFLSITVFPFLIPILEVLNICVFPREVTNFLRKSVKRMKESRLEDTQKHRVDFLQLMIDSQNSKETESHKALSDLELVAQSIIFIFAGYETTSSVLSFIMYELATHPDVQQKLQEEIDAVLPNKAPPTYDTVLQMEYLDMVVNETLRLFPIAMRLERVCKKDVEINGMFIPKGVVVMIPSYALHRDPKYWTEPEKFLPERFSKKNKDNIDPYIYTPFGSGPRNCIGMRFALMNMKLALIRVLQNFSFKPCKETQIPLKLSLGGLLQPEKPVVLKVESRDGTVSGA

| SMILES | activity, negative = inhibition | AC50 |
| --- | --- | --- |
| c1csc(CN2CCCC3(CCNCC3)C2)n1 | inactive |  |
| CO[C@@H](C)[C@](O)(C(=O)OCC1=CCN2CC[C@@H](O)[C@H]12)C(C)C | inactive |  |
| C[C@H]1CN(C2CCC(C#N)(c3ccc(F)cc3)CC2)CC[C@@]1(C(=O)O)c1ccccc1 (some centres not stated) | inactive |  |
| O=C(O)CCCc1ccc(N(CCCl)CCCl)cc1 | inactive |  |
| COC(=O)NC/C=C\c1nc(CC/C=C\C(=O)O[C@H]2C[C@H]3CC(=O)O[C@@H](/C=C\CC(C)C)C[C@@H]4CC[C@H](C)[C@H](C[C@@H](OC)C[C@H](C2)O3)O4)co1 |  | 5.01 µM (active) |
| Cc1ccc(C(=O)C2C(=O)c3ccccc3C2=O)cc1 | -18.3% [at 11.4 µM] (inactive) |  |
| O=C(N/N=C(\c1ccccc1)c1cccnc1)C(O)(c1ccccc1)c1ccccc1 |  | 7.94 µM (active) |
| NCC1(CC(=O)O)CCCCC1 | inactive |  |
| O=C(Oc1ccccc1)N1CCC2(CCCN(Cc3nccs3)C2)CC1 |  | 12.6 µM (active) |
| C[C@@H]1O[C@@H](O[C@H]2C[C@@H](O)[C@@]3(CO)[C@H]4[C@H](O)C[C@]5(C)[C@@H](C6=CC(=O)OC6)CC[C@]5(O)[C@H]4CC[C@@]3(O)C2)[C@@H](O)[C@H](O)[C@H]1O | 10.6% [at 11.4 µM] (inactive) |  |
| C[C@H]1CC[C@@]2(NC1)O[C@@H]1C[C@H]3[C@@H]4CC[C@@H]5C[C@@H](O)CC[C@@]5(C)[C@@H]4CC[C@]3(C)[C@@H]1[C@@H]2C | inactive |  |
| CCN1CCC2(CC1)NC(CO)(CO)CO2 | inactive |  |
| COc1cc2cc(c1Cl)N(C)C(=O)C[C@H](OC(=O)C(C)C)[C@]1(C)O[C@@H]1[C@@H](C)[C@H]1C[C@](O)(NC(=O)O1)[C@@H](OC)/C=C\C=C(\C)C2 | -29.4% [at 11.4 µM] (inactive) |  |
| NCCc1ccc(S(=O)(=O)O)cc1[N+](=O)[O-] | -7.4% [at 11.4 µM] (inactive) |  |
| Cc1nc2ccccc2c(=O)n1-n1cnnc1 | inactive |  |
| O=[N+]([O-])c1cc(-c2ccc([As](=O)(O)O)cc2)ccc1[As](=O)(O)O | 9.09% [at 11.4 µM] (inactive) |  |
| COc1cc(CCN)c(OC)c(OC)c1 | -5.19% [at 11.4 µM] (inactive) |  |
| C[C@H]1C(=O)O[C@@H]2CCN3CC=C(COC(=O)[C@@](C)(O)[C@@]1(C)O)[C@H]23 | -3.99% [at 25.6 µM] (inactive) |  |
| C#C[C@@]1(O)CC[C@@H]2[C@@H]3CCC4=CC(=O)CC[C@@]4(C)[C@H]3CC[C@]21C | inactive |  |
| C=C[C@@H]1CN2CC[C@H]1C[C@H]2[C@H](O)c1ccnc2ccccc12 | -1.79% [at 11.4 µM] (inactive) |  |
| CCn1cnc2c(Nc3cccc(Cl)c3)nc(N[C@@H]3CCCC[C@H]3N)nc21 |  | 12.6 µM (active) |
| O=C(O)[C@@H](O)[C@@H](O)[C@@H]1[O][Sb][O][C@@H]1CO | -1.25% [at 11.4 µM] (inactive) |  |

| SMILES | activity, negative = inhibition | AC50 |
| --- | --- | --- |
| O=C(O)[C@H]1[O][Sb][O][C@@H](C(=O)O)C1O (some centres not stated) | -10.4% [at 11.4 µM] (inactive) |  |
| O=C1C=C2C=C[C@H]3C[C@@]2(O1)[C@H]1CCCCN31 | -13.1% [at 25.6 µM] (inactive) |  |
| Cc1ccc(C2CC(=O)C(C=NCCN3CCN(C(=O)Cc4ccccc4)CC3)=C(O)C2)cc1 (configuration not stated) |  | 3.16 µM (active) |
| C[C@]12N[C@@H](Cc3ccccc31)c1ccccc12 | inactive |  |
| CCN=C=NCCCN(C)C | 0.783% [at 11.4 µM] (inactive) |  |
| COc1cc(CNC(=O)CCCC/C=C\C(C)C)ccc1O |  | 3.98 µM (active) |
| COCCNC(=S)NC1CC2CCCC(C1)N2Cc1cccs1 (configuration not stated) | inactive |  |
| N/C(=N\N=C/c1ccc(-c2ccc(O)c(C(=O)O)c2)o1)N[N+](=O)[O-] | inactive |  |
| O=C=Nc1ccc(Cc2ccc(N=C=O)cc2)cc1 (tested in a mixture with another compound) | 6.47% [at 11.4 µM] (inactive) |  |
| Cc1ccc2c(c1)N(CCC(=O)N1CCC3(CC1)OCCO3)C(=O)C(C)O2 (configuration not stated) |  | 2 µM (active) |
| O=c1[nH]oc2c1CCNC2 | inactive |  |
| CC1(C)CCC2=C(O1)c1ccccc1C(=O)C2=O |  | 15.8 µM (active) |
| C=C(CC1(C(C)NP(=O)(c2ccccc2)c2ccccc2)CC1)c1ccccc1 (configuration not stated) |  | 3.98 µM (active) |
| C=C[C@H]1CN2CC[C@@H]1C[C@H]2[C@@H](O)c1ccnc2ccccc12 | inactive |  |
| CC(NCc1ccc(Cl)cc1)C(O)c1ccccc1 (configuration not stated) | inactive |  |
| C[C@@H]1O[C@H](C[N+](C)(C)C)CS1 | inactive |  |
| O=C(c1ccc(-c2nnc(Nc3ccccc3)c3ccccc23)cc1)N1C[C@H]2C[C@H](C1)c1cccc(=O)n1C2 |  | 31.6 µM (active) |
| CCN1C[C@]2(C)CC[C@H](O)[C@@]34[C@@H]5CC6[C@@H](OC)C[C@@](O)([C@@H]5[C@@H]6O)[C@H](C[C@@H]23)[C@H]14 | -7.01% [at 25.6 µM] (inactive) |  |
| CC(C)NP(=O)(NC(C)C)OP(=O)(NC(C)C)NC(C)C | inactive |  |
| CCCC[N+]1(C)[C@@H]2CC(OC(=O)[C@@H](CO)c3ccccc3)C[C@H]1[C@H]1O[C@H]12 (some centres not stated) | inactive |  |
| C[C@@H]1[C@H]2C=C[C@@H]1[C@@H](c1c3ccc(=O)c(O)c-3oc3c(O)c(O)ccc13)[C@@H]2C(=O)O | -0.366% [at 11.4 µM] (inactive) |  |
| Cn1ccnc1 | inactive |  |

| SMILES | activity, negative = inhibition | AC50 |
| --- | --- | --- |
| N[C@H](CCCCCP(=O)(O)O)C(=O)O | inactive |  |
| CO[C@H]1[C@H](O)[C@H](O[C@@H]2[C@H](Oc3cccc4c(O)c5c(=O)oc6ccc(C)c7c(=O)oc(c34)c5c67)O[C@@H](C)[C@H](O)[C@H]2O)O[C@@H](C)[C@@H]1O | -7.43% [at 11.4 µM] (inactive) |  |
| NC(=NCc1ccc(Cl)cc1)SCCCc1cnc[nH]1 |  | 1.58 µM (active) |
| CNCCc1cnc[nH]1 | inactive |  |
| OCc1cnc[nH]1 | inactive |  |
| COc1ccc(C[C@@H]2NC[C@H](O)[C@@H]2OC(C)=O)cc1 | inactive |  |
| Cc1cc2c(C(F)(F)F)cc(=O)oc2c2c1NCCC2 | inactive |  |
| O=C(O)Cc1ccc([N+](=O)[O-])cc1[N+](=O)[O-] | -8.12% [at 11.4 µM] (inactive) |  |
| C[N+](C)(C)CCCCCCCCCC[N+](C)(C)C | inactive |  |
| CP(=O)(O)CCCN | inactive |  |
| Cc1ccc2c(c1)C1CN(C)CCC1N2C(=O)Nc1cccc(Cl)c1 (configuration not stated) | inactive |  |
| O=[N+]([O-])c1ccc(N2CCNCC2)cc1NC1CC1 | 1.13% [at 2.29 µM] (inactive) |  |
| CC(C)c1ccc(C(O)(C(=O)O)c2ccc(C(C)C)cc2)cc1 | 19.4% [at 11.4 µM] (inactive) |  |
| COc1ccc2[nH]c3c(c2c1)CCNC3 | inactive |  |
| CC(=O)c1ccc2c(c1)N(CCCN(C)C)c1ccccc1S2 | inactive |  |
| c1ccc(C2CC2)c(OCC2=NCCN2)c1 | inactive |  |
| C=C(C)[C@H]1CC[C@]2(CO)CC[C@]3(C)[C@@H](CC[C@H]4[C@@]5(C)CC[C@@H](O)C(C)(C)[C@@H]5CC[C@@]43C)[C@H]12 | inactive |  |
| c1cncc([C@@H]2CCCCN2)c1 | inactive |  |
| NC(N)=NS(=O)(=O)c1ccc(N)cc1 | inactive |  |
| N=C(N)SCc1ccc(Cl)c2ccccc12 (tested in a mixture with another compound) | -2.18% [at 11.4 µM] (inactive) and 15.2% [at 11.4 µM] (inactive) |  |
| Cc1nccc2c1[nH]c1ccccc12 |  | inactive and 3.98 µM (active) |
| FC(F)(F)c1nc2ccc(SSc3ccc4nc(C(F)(F)F)[nH]c4c3)cc2[nH]1 | 4.91% [at 11.4 µM] (inactive) |  |

| SMILES | activity, negative = inhibition | AC50 |
| --- | --- | --- |
| CC1=NCCc2c1[nH]c1cc(O)ccc21 | inactive |  |
| CCCN(CCC)[C@@H]1CCc2c(OC)cccc2[C@@H]1C | inactive |  |
| O=C(Oc1ccccc1)N1CCC2(CCN(Cc3ccncc3)CC2)CC1 |  | 12.6 µM (active) |
| c1ccc2nc(N3CCNCC3)ccc2c1 | inactive |  |
| COc1ccc2c(c1)CCC1C2CC[C@]2(C)[C@H](NCCCCCCN3C(=O)C=CC3=O)CC[C@@H]12 (some centres not stated) | inactive |  |
| CCCc1cc2c(n1Cc1ccc(C)cc1)C(C)C1CN(C(=O)c3ccccc3)C(C)(C(=O)OC)C21 (configuration not stated) |  | 3.16 µM (active) |
| Cc1cc(C)nc(NC2=NCCS2)n1 | inactive |  |
| C[C@]12CC[C@H]3c4ccc(O)cc4CC[C@@H]3[C@H]1CC[C@@H]2OP(=O)(O)O | 0.528% [at 11.4 µM] (inactive) |  |
| COC(=O)Nc1nc2ccc(C(=O)c3cccs3)cc2[nH]1 | inactive |  |
| Cc1cc(OC(=O)CCCNC(=O)OC(C)(C)C)c2c3c(c(=O)oc2c1)CCC3 | 4.44% [at 2.29 µM] (inactive) |  |
| CC(C)CCn1c(N)c(C(=O)NCc2cccs2)c2nc3ccccc3nc21 | -19.7% [at 2.29 µM] (inactive) |  |
| O=C(O)Cc1cccnc1C(=O)O | inactive |  |
| C[C@](N)(CCP(=O)(O)O)C(=O)O | inactive |  |
| CC(C)CN1CCC2(CC1)CCN(C(=O)Oc1ccccc1)CC2 | inactive |  |
| N#CCCCC[N+]12CN3CN(CN(C3)C1)C2 | -1.78% [at 11.4 µM] (inactive) |  |
| CC(C)[C@H](CO)Nc1nc(Nc2cccc(Cl)c2)c2ncn(C(C)C)c2n1 |  | 12.6 µM (active) |
| O=C(O)c1ccccc1Nc1cccc(C(F)(F)F)c1 | inactive |  |
| O=C1CC[C@]2(O)[C@H]3Cc4ccc(O)c5c4[C@@]2(CCN3CC2CC2)[C@@H]1O5 | inactive |  |
| O=P(Nc1c(Cl)cccc1Cl)(c1ccccc1)c1nc2c(s1)CCCC2 (configuration not stated) |  | 11.2 µM (active) |
| O=C(O)c1ccccc1-c1c2cc(Br)c(=O)cc-2oc2[c]([Hg])c(O)c(Br)cc12 | -27.4% [at 25.6 µM] (inactive) |  |
| c1cc(C2N3CCCN2CC3)ccn1 (configuration not stated) | -11.6% [at 11.4 µM] (inactive) |  |

From PubChem BioAssay AID1851 (National Center for Advancing Translational Sciences (NCATS), 2009)
